Experimental findings from PubChem BioAssay (Tox21) are described below.

Records with an inconclusive call do not appear. Entries that show only a call come without a potency. The source made the active and inactive calls. The call rests on the fitted dose curve; in most records, active means well fitted cell-killing curve with a large enough effect in the repeat runs; inconclusive means weak or mixed curves, or effect the other way; inactive means no such curve, though single readings can be large or run the other way.
Potency means the concentration at half of the fitted maximal effect.

This assay in a line: qHTS assay to identify small molecule antagonists of the progesterone receptor (PR) signaling pathway - cell viability counter screen (AID 1346798). Further: nearly all actives have a fitted effect of over 50% in size. The conditions noted are these: PR-UAS-bla HEK293T viability, CellTiter-Glo luminescence, 16 h; series mostly up to 92.4 µM. The source says: National Center for Advancing Translational Sciences [NCATS]
NIH Chemical Genomics Center [NCGC]
U.S. Environmental Protection Agency [EPA]
National Institutes of Environmental Health Sciences [NIEHS]
National Toxicology Program [NTP]
U.S. Food and Drug Administration [FDA]
Progesterone receptor (PR), a nuclear hormone receptor, plays an important role in development, metabolic homeostasis and reproduction. It is activated by the steroid hormone progesterone. Endocrine disrupting chemicals (EDCs) and their interactions with steroid hormone receptors like PR causes disruption of normal endocrine function. To identify the compounds that inhibit PR signaling, a PR-UAS-bla GripTite cell line i.e. PR-UAS-bla HEK293T (Invitrogen, Carlsbad, CA, USA) containing a beta-lactamase reporter gene under the control of an UAS response element was used to screen Tox21 10K compound library. The cytotoxicity of the Tox21 compound library against the PR-bla cell line was tested in parallel by measuring the cell viability using CellTiter-Glo assay in the same wells.
Tox21 Assay Protocol Summary:
PR-UAS-bla HEK293T cells were dispensed at 3,000 cells/4 uL of assay medium containing 2% charcoal stripped FBS per well into black wall/clear-bottom 1536-well plates using a Multidrop Combi (ThermoFisher Scientific, Waltham, MA) dispenser. After the assay plates were incubated at a 37C and 5% CO2 for 4 hr, 23 nL of compounds dissolved in DMSO, positive controls or DMSO only was transferred to the assay plate by a Pintool station (Kalypsys, San Diego, CA), followed by addition of 1 uL of R5020 in assay medium using a Flying Reagent Dispenser (FRD, Aurora Discovery, San Diego, CA). The plates were incubated at 37C and 5% CO2 for 16 hr. Then 1 uL of LiveBLAzer B/G FRET substrate was added using a Flying Reagent Dispenser, the plates were incubated at room temperature for 2 hours, and fluorescence intensity was measured by an Envision plate reader (PerkinElmer, Shelton, CT). For cell viability readout that measures cytotoxicity, 4 uL/well of CellTiter-Glo reagent was added into the assay plates using a FRD. After 30 min incubation at room temperature, the luminescence intensity in the plates was measured using a ViewLux (PerkinElmer) plate reader.
`CN(C)CCn1nnnc1SCC1=C(C(=O)O)N2C(=O)[C@@H](NC(=O)Cc3csc(N)n3)[C@H]2SC1`: the Potency result was “inactive”. Then `[O-][N+](=Nc1ccccc1)c1ccccc1`, with “inactive”; and `CCCCCCCCCCCCI`, with “inactive”; and `CCC(=O)c1cccc(Cl)c1`, with “inactive”.

Consider `O=c1[nH]c2ccccc2c(=O)n1CCCl`, for which the Potency entry is “inactive”. Then `COc1ccc(NC(C)=O)cc1`, with “inactive”.

In the case of `CNc1ncnc2nc[nH]c12`, the Potency result is “inactive”.

Regarding `CC/C=C\C#N`, the Potency result was “inactive”. On to `COc1cccc(Br)c1`, for which the Potency result was “inactive”.

As to `Cc1ccccc1Br`, the Potency entry was “inactive”.

Consider `Cc1cc(C)c(NC(=O)CN(CC(=O)O)CC(=O)O)c(C)c1Br`, for which the Potency entry is “inactive”. On to `CCC(C)(C)C1CCC(OC)CC1` (stereo not given), for which the Potency entry is “inactive”. Then `CO[Si](CCCNCCC[Si](OC)(OC)OC)(OC)OC`, with “inactive”. `CCCC=O`: the Potency result was “inactive”. Then `O=C(O)c1ccccc1-c1ccc(C(F)(F)F)cc1`, with “inactive”.

Consider `CN(C)C(=O)Nc1ccccc1`, for which the Potency entry was “inactive”. Then `CCCCC=O`, with “inactive”; and `CCCOCC(C)OCC(C)O` (stereo not given), with “inactive”; and `N[C@@H](CS)C(=O)O`, with “inactive”. Then `Cc1nccn1CC1CCc2c(c3ccccc3n2C)C1=O` (stereo not given), with “inactive”; and `CSc1ccc(C=O)cc1`, with “inactive”; and `OCCCCCCO`, with 61.9 µM (active).

Turning to `CC(C)COC(=O)C(C)C`, the Potency entry is “inactive”.

For the compound `CCO[Si](C)(OCC)OCC`, the Potency result is “inactive”. Then `O=C(O)/C=C/c1ccc(/C=C/C(=O)O)cc1`, with “inactive”. Then `C=C(C)C(=O)OCCC(C)OC(=O)C(=C)C` (stereo not given), with “inactive”; and `C[C@H]1O[C@@H](n2cc(F)c(=O)[nH]c2=O)[C@H](O)[C@@H]1O`, with “inactive”.

As for `N#CCN(CC#N)CCN(CC#N)CC#N`, the Potency result was “inactive”. As for `CC(C)[C@H](N)C(=O)OCCOCn1cnc2c(=O)[nH]c(N)nc21`, the Potency result was “inactive”. As to `CC(=O)N[C@@H](CCC(N)=O)C(=O)O`, the Potency entry is “inactive”. Then `C[N+](C)(C)CC[N+]1(C)Cc2c(Cl)c(Cl)c(Cl)c(Cl)c2C1`, with “inactive”; and `CCOC(=O)Nc1ccc2c(c1)N(C(=O)CCN1CCOCC1)c1ccccc1S2`, with “inactive”; and `Cc1c(F)cc2c(=O)c(C(=O)O)cn3c2c1CCC3C` (stereo not given), with “inactive”. Then `CCCCCCOC(=O)c1ccccc1O`, with 24.3 µM (active). Then `CC(=O)NC(Cc1ccccc1)C(=O)O` (stereo not given), with “inactive”; and `Cc1ccc(N)cc1[N+](=O)[O-]`, with “inactive”. `O=C(CCOCCOCCOCCOCCC(=O)Nc1c(I)cc(I)c(C(=O)O)c1I)Nc1c(I)cc(I)c(C(=O)O)c1I`: the Potency entry was “inactive”. Then `C=CC(=O)OCCCCCC`, with “inactive”. For `CC(C=O)Cc1ccc(C(C)C)cc1` (stereo not given), the Potency result was “inactive”. Then `CC1=CCC2C(C1)C2(C)C` (stereo not given), with “inactive”.
